Laboratory results: PubChem BioAssay (Tox21)
Values without a mark were called inactive. Results filed as inconclusive are left out. A call without a number means that no potency is given here. Activity calls are given as the source filed them. Unless noted, calls follow the shape of the dose curve; as a rule, active = well fitted curve in the direction sought with a large enough effect in the repeat runs; inconclusive = weak or mixed curves; inactive = no such curve, though single readings can be large; an effect the other way counts as inactive or inconclusive.

Legend:
[1] = qHTS assay to identify small molecule HDAC inhibitors - cell viability counter screen (AID 1259365); also: series mostly up to about 92 µM; nearly all actives have a fitted effect of over 50% in size
How it was run: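 To flag cytotoxic hits, 1,500 wild-type HCT-116 cells per well, plated the day before, receive test compounds for 2hr at 37 C before CellTiter-Glo reagent and a luminescence read.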

[2] = qHTS assay to identify small molecule agonists of the sonic hedgehog signaling (Shh) pathway - cell viability counter screen (AID 1259366); also: nearly all actives have a fitted effect of over 50% in size
How it was run: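 Fluorescence from CellTiter-Fluor reports live cells in this counter screen. NIH/3T3-derived Gli1-Luc reporter cells receive test compounds for 24hr at 37C; reagent goes in at 23hr.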

[3] = qHTS assay to identify small molecule antagonists of the sonic hedgehog signaling (Shh) pathway - cell viability counter screen (AID 1259367); also: nearly all actives have a fitted effect of over 55% in size
How it was run: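 Cells: 3T3 Gli1-Luc, 2,000/well, 4 hr pre-incubation. Compounds in DMSO, then conditioned medium. Incubation 24 hr, 37C, 5% CO2. CellTiter-Fluor at 23 hr, 1 hr, fluorescence.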

[4] = qHTS assay to identify small molecule agonists of the sonic hedgehog signaling (Shh) pathway (AID 1259368; calls by dose curve; also: series mostly up to about 92 µM; nearly all actives have a fitted effect of over 15% in size)
How it was run: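 NIH/3T3-derived 3T3Gli1-Luc cells carrying a stably integrated Gli1 response element–firefly luciferase reporter were plated, left 4 hr at 37 C, then given compounds in DMSO for 24 hr. Luminescence was read 30 min after adding luciferase reagent.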

[5] = qHTS assay to identify small molecule antagonists of the sonic hedgehog signaling (Shh) pathway (AID 1259369; calls by dose curve; also: nearly all actives have a fitted effect of over 45% in size)
How it was run: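 NIH/3T3-derived 3T3Gli1-Luc cells with stably integrated Gli1-Luc reporter were preincubated 4hr at 37 C, then given compounds in DMSO plus Shh conditioned medium and incubated 24hr. Firefly luciferase luminescence read after 30min reagent at room temperature.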

[6] = molecular target: Estrogen receptor beta (Homo sapiens) (UniProt Q92731); test: qHTS assay to identify small molecule agonists of the estrogen receptor beta (ER-beta) signaling pathway (AID 1259377; active = well fitted activation curve with a large enough effect in the signal ratio in the repeat runs, not every such curve was filed as active; the % refers to the signal ratio)
Estrogen receptor beta (Homo sapiens), sequence (Q92731 whole entry, looked up): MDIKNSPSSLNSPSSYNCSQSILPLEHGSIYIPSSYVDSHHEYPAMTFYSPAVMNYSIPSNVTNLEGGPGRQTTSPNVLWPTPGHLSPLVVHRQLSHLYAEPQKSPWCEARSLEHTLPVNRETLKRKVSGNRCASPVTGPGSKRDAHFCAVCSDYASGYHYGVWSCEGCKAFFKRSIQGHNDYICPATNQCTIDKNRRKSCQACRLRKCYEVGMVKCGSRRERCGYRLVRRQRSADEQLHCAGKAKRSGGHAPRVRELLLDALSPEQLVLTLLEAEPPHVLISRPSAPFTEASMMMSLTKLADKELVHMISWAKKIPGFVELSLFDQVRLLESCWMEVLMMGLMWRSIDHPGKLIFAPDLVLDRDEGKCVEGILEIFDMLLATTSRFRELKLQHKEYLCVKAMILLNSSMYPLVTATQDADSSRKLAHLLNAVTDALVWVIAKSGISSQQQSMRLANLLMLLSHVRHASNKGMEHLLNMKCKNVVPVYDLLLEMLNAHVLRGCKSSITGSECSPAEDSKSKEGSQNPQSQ
How it was run: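 Screening used GripTite ER-beta-UAS-bla cells held in 2% charcoal-stripped FBS medium. After overnight (16 hr) compound incubation at 37C, beta-lactamase activity was detected with a FRET substrate by fluorescence.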

[7] = molecular target: Estrogen receptor beta (Homo sapiens) (UniProt Q92731); test: qHTS assay to identify small molecule antagonists of the estrogen receptor beta (ER-beta) signaling pathway (AID 1259378; active = well fitted inhibition curve with a large enough effect in the signal ratio in the repeat runs, not every such curve was filed as active; the % refers to the signal ratio)
How it was run: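 Antagonist mode: compounds added to beta-lactamase reporter HEK293T ER-beta-UAS cells stimulated with E2 (1nM final), 16 hr at 37C. LiveBLAzer B/G FRET substrate, 2 hours room temperature, fluorescence read-out.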

[8] = qHTS assay to identify small molecule agonists of the androgen receptor (AR) signaling pathway in the presence of an antagonist - cell viability counter screen (AID 1259379); also: series mostly up to about 92 µM; nearly all actives have a fitted effect of over 25% in size
How it was run: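 MDA-kb2 human breast carcinoma cells (stable MMTV-luciferase, AR/GR responsive) were seeded 3,000 cells/well, pre-incubated 5 hr at 37C without CO2, then given 3.0uM nilutamide and compounds at 15 concentrations for 16 hr. Viability was read by CellTiter-Fluor fluorescence.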

[9] = qHTS assay to identify small molecule agonists of the estrogen receptor beta (ER-beta) signaling pathway - cell viability counter screen (AID 1259380); also: nearly all actives have a fitted effect of over 30% in size
How it was run: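 ER-beta-UAS-bla HEK293T cells in medium with 2% charcoal-stripped FBS were preincubated 6 hr at 37C, dosed with compound in DMSO for 16 hr, then after the bla read, CellTiter-Glo was added for 30 min at room temperature; luminescence recorded.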

[10] = molecular target: Estrogen receptor (Homo sapiens) (UniProt P03372); test: qHTS assay to identify small molecule agonists of the estrogen receptor alpha (ER-alpha) signaling pathway in the presence of an antagonist (AID 1259383; calls by dose curve; also: top concentration of the series differs between compounds; nearly all actives have a fitted effect of over 15% in size)
Estrogen receptor (Homo sapiens), sequence (P03372 whole entry, looked up): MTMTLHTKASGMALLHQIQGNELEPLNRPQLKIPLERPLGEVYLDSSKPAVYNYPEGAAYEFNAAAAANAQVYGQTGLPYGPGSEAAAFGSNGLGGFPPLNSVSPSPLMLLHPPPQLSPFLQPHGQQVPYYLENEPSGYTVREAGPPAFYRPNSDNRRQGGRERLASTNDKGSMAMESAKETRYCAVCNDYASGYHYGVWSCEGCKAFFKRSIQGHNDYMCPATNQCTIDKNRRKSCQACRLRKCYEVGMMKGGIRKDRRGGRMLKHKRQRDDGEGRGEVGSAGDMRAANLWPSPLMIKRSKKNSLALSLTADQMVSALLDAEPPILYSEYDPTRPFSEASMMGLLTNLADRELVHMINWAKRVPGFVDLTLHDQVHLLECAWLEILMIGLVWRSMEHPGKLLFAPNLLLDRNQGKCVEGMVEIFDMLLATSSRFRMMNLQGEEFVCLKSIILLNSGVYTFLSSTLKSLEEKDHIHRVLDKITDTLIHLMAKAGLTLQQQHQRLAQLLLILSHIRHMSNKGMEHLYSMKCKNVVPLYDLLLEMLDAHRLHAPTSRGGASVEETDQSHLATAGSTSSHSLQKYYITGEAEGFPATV
How it was run: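 VM7Luc4E2 cells (endogenous full-length ER-alpha, 4×ERE-luciferase) were precultured 5 days in phenol red-free medium with 10% charcoal-stripped FBS, given 10.0nM ICI-182,780 (final), then treated with compounds at 15 concentrations for 22hr at 37C; luminescence read with ONE-Glo.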

[11] = qHTS assay to identify small molecule agonists or antagonists of the thyroid stimulating hormone receptor (TSHR) signaling pathway - wild type cell line counter screen (AID 1259384; calls by dose curve)
How it was run: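 Counter screen in untransfected Hek293: compounds (15-point titration, triplicate) plus phosphodiesterase inhibitor Ro20-1724 added after 18 h plating; 30 min RT. Intracellular cAMP via competitive d2/cryptate immunoassay, 1 h incubation.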

[12] = molecular target: Thyrotropin receptor (Homo sapiens) (UniProt P16473); test: qHTS assay to identify small molecule antagonists of the thyroid stimulating hormone receptor (TSHR) signaling pathway (AID 1259385; calls by dose curve; also: nearly all actives have a fitted effect of over 20% in size)
Thyrotropin receptor (Homo sapiens), sequence (P16473 whole entry, looked up): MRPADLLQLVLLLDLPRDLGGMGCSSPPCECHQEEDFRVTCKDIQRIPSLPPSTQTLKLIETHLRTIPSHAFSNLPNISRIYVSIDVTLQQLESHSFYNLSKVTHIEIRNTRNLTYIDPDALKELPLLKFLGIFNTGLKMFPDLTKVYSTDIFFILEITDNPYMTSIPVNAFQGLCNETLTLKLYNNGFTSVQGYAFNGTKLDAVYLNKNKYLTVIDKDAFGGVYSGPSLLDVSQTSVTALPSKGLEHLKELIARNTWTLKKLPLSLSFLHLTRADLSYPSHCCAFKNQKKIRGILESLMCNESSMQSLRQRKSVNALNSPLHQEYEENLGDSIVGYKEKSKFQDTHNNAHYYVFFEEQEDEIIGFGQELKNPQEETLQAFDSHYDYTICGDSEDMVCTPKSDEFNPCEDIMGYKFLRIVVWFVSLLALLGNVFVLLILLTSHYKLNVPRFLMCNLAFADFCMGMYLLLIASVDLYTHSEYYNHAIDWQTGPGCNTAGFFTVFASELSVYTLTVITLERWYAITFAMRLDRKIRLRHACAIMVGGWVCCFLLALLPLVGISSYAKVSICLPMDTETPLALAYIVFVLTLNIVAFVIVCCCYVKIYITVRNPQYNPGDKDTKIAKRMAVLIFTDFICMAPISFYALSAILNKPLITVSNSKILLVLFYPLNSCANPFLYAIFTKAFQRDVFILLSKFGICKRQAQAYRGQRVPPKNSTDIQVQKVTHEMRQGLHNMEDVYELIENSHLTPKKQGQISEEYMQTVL
How it was run: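 Antagonist mode: compound-treated TSHR-expressing HEK293 cells were stimulated with 1.5 ng/mL TSH (final) in presence of Ro20-1724 for 30 min at RT. HTRF cAMP detection after 1 h; each compound tested at 15 concentrations, triplicate.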

[13] = qHTS assay to identify small molecule agonists of the estrogen receptor alpha (ER-alpha) signaling pathway in the presence of an antagonist - cell viability counter screen (AID 1259386);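 also: series mostly up to about 92 µM; cells exposed to compounds for 22 h at 37 °C before the viability read; nearly all actives have a fitted effect of over 30% in size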
How it was run: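 VM7Luc4E2 cells (endogenous full-length ER-alpha, 4×ERE-luciferase) were held 5 days in phenol red-free medium with 10% charcoal-stripped FBS, plated, then given 10.0nM ICI-182,780 and compounds at 15 concentrations for 22hr at 37C; viability read by CellTiter-Fluor fluorescence.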

[14] = molecular target: Progesterone receptor (Homo sapiens) (UniProt P06401); test: qHTS assay to identify small molecule agonists of the progesterone receptor (PR) signaling pathway (AID 1346784; calls by dose curve; also: nearly all actives have a fitted effect of over 30% in size)
Progesterone receptor (Homo sapiens), sequence (P06401 whole entry, looked up): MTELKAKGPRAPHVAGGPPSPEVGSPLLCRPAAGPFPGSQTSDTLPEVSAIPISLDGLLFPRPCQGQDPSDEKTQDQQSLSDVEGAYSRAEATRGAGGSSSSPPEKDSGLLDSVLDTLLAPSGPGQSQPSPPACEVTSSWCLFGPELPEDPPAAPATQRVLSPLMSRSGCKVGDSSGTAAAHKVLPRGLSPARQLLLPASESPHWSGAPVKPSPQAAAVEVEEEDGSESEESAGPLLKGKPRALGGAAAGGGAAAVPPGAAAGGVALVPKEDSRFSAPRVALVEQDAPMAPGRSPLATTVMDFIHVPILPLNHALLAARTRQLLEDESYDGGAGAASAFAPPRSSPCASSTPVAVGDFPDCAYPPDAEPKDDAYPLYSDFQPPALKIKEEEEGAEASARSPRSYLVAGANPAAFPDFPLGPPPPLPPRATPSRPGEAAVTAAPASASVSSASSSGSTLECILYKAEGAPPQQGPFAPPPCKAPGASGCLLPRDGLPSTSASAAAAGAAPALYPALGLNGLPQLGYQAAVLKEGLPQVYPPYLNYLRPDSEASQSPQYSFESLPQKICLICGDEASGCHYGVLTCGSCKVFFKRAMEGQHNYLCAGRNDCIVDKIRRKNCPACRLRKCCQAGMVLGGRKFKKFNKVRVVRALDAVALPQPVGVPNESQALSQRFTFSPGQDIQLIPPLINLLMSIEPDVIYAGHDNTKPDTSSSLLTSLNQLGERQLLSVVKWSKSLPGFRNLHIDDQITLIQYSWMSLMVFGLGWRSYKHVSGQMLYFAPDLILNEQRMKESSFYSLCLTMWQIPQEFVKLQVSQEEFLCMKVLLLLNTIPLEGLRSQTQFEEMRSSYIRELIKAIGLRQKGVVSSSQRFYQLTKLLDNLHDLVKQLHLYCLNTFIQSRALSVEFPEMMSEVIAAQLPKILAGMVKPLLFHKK
How it was run: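 Seed PR-UAS-bla HEK 293T cells (2% charcoal-stripped FBS), incubate 6 hr at 37C; add compounds in DMSO, 16 hr at 37C; add LiveBLAzer B/G substrate, 2 hr RT; read fluorescence intensity.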

[15] = qHTS assay to identify small molecule antagonists of the progesterone receptor (PR) signaling pathway - cell viability counter screen (AID 1346798); also: series mostly up to about 92 µM; nearly all actives have a fitted effect of over 50% in size
How it was run: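 Measures cytotoxicity in parallel with the PR antagonist reporter read: HEK293T PR-UAS-bla cells get compound and R5020 for 16 hr, and remaining viable cells are quantified by CellTiter-Glo luminescence.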

[16] = qHTS assay to identify small molecule antagonists of the TGF-beta/Smad signaling pathway - cell viability counter screen (AID 1346824); also: nearly all actives have a fitted effect of over 50% in size
How it was run: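 Cytotoxicity counter-screen run in the same wells as the beta-lactamase Smad reporter read: CellTiter-Glo luminescence after 30 min at room temperature. HEK 293T SBE-bla cells had 5 hr compound exposure at 37 C with TGF-beta1 (0.25 ng/mL stock).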

[17] = molecular target: Androgen receptor (Homo sapiens) (UniProt P10275); test: qHTS assay to identify small molecule agonists of the androgen receptor (AR) signaling pathway in the presence of an antagonist (AID 1259381; calls by dose curve; also: nearly all actives have a fitted effect of over 15% in size)
Androgen receptor (Homo sapiens), sequence (P10275 whole entry, looked up): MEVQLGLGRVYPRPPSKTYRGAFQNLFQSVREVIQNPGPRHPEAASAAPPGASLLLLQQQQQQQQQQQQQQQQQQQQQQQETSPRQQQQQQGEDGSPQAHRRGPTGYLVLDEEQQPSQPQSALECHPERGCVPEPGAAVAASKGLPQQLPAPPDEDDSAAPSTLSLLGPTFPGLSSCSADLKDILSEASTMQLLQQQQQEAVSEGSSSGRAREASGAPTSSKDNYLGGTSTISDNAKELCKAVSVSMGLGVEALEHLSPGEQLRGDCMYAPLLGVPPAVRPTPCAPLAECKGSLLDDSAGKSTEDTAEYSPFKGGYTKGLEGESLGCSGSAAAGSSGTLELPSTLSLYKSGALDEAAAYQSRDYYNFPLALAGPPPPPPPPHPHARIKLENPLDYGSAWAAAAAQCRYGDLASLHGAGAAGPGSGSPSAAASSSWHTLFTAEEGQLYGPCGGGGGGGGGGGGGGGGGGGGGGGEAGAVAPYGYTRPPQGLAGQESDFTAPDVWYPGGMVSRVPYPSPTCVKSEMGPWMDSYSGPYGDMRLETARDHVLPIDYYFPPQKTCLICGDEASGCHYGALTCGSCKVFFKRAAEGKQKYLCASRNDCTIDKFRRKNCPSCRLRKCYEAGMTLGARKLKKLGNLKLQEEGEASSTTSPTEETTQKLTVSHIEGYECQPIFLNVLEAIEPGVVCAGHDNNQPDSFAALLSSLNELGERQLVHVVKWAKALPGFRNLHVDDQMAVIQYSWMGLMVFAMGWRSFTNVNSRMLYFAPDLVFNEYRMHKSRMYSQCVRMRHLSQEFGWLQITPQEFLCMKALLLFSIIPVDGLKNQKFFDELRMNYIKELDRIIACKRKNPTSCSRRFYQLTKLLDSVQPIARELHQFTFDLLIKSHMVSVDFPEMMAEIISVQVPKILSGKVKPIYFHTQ
How it was run: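 MDA-kb2 human breast carcinoma cells carrying an MMTV-luciferase reporter (AR- and GR-responsive) were treated with compounds at 15 concentrations plus 3.0uM final nilutamide for 16hr at 37C without CO2; luminescence was read after ONE-Glo addition.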

[18] = qHTS assay to identify small molecule antagonists of the estrogen receptor beta (ER-beta) signaling pathway - cell viability counter screen (AID 1259382);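 also: HEK293T cells carrying ER-beta-UAS-bla reporter stimulated with estradiol; series mostly up to about 92 µM; nearly all actives have a fitted effect of over 55% in size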
How it was run: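 ER-beta-UAS-bla HEK293T cells (2,000/well, 2% charcoal-stripped FBS) were pre-incubated 6 hr at 37C, then given compound plus 1nM final 17-beta-estradiol for 16 hr. Viability was read in the same wells by CellTiter-Glo luminescence after 30 min at room temperature.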

[19] = molecular target: Progesterone receptor (Homo sapiens) (UniProt P06401); test: qHTS assay to identify small molecule antagonists of the progesterone receptor (PR) signaling pathway (AID 1346795; active = well fitted inhibition curve with a large enough effect in the signal ratio in the repeat runs, not every such curve was filed as active; the % refers to the signal ratio; also: potency is read from the fitted curve at half-maximal effect)
How it was run: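 Screening used a GripTite HEK293T line with PR-responsive UAS-beta-lactamase. Cells were challenged with compound in the presence of 1 nM R5020 final for 16 hr at 37C; B/G FRET substrate, 2 hr room temperature, fluorescence.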

[20] = qHTS assay to identify small molecule agonists of the progesterone receptor (PR) signaling pathway - cell viability counter screen (AID 1346799; calls by dose curve; also: nearly all actives have a fitted effect of over 45% in size)
How it was run: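 Using the same plates as the PR reporter screen, HEK293T PR-UAS-bla cells received compounds for 16 hr at 37C and were then lysed with CellTiter-Glo; luminescence was read 30 min later at room temperature.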

| SMILES | outcome [1] | outcome [2] | outcome [3] | outcome [4] | Potency [5] | Potency [6] | outcome [7] | outcome [8] | Potency [9] | Potency [10] | outcome [11] | outcome [12] | outcome [13] | Potency [14] | outcome [15] | outcome [16] | outcome [17] | outcome [18] | Potency [19] | Potency [20] |
| --- | --- | --- | --- | --- | --- | --- | --- | --- | --- | --- | --- | --- | --- | --- | --- | --- | --- | --- | --- | --- |
| COC(=O)c1ccc(C(=O)O)cc1 | inactive | inactive | inactive | inactive | inactive | inactive | inactive | inactive | inactive | inactive | inactive | inactive | inactive | inactive | inactive | inactive |  |  |  |  |
| C/C(Cl)=C/CCl | inactive | inactive | inactive | inactive | inactive | inactive | inactive | inactive |  | inactive | inactive | inactive | inactive | inactive | inactive | inactive | inactive | inactive | inactive | inactive |
| COc1ccc2cc(CCC(C)=O)ccc2c1 | inactive | inactive | inactive | inactive | inactive | inactive | inactive | inactive | inactive |  | inactive | inactive | inactive | inactive | inactive | inactive |  |  | 13.3 µM (active) |  |
| C=CCCCCCCCCOC(C)=O | inactive | inactive | inactive | inactive | inactive | inactive | inactive | inactive |  | inactive |  |  | inactive | inactive | inactive | inactive |  |  |  | inactive |
